We go through 69 compounds from ChEMBL document CHEMBL3988442, “University of Dundee, Small-Polar-MMV Screening Library” (2021).

This experiment concerns Leishmania donovani. As to the kind of experiment: Leishmania intramacrophage assay. In kind it is functional, organism-based. More on the design: scale not given: in the data most compounds retested in dose-response had high values.

The campaign covered roughly 69,000 compounds. About 1,000 (1.4%) showed an effect of 50% or more. The full list was thinned out, with strong results kept by preference.

For `COc1cccc(CCC(=O)N2CCCC(n3cc(C)cn3)C2)c1` (centres undefined), the “Percent Effect” value (30 µM, 30.03 µM) worked out at 9.343%.

As for `Cc1cc(C(=O)N2CCCC2c2noc(C)n2)[nH]n1` (centres undefined), the “Percent Effect” value (30.3 µM, […]) is on record as -9.431%.

For `Cc1nc(C)c(C(=O)N2CCC(O)(Cn3ccc4ccncc43)CC2)s1`, the “Percent Effect” value (30.3 µM, […]) was -5.567%.

As for `O=C(Nc1cccc(CN2CCOC2=O)c1)N1CCCC1`, the “Percent Effect” value (30.3 µM, […]) is -5.143%.

As for `Cc1noc(C)c1C(=O)N(C)Cc1nc(-c2ccccn2)no1`, the “Percent Effect” value (30 µM, 30.03 µM) worked out at 21.79%.

In the case of `Cc1noc(C(C)C)c1C(=O)NCCN1CCCCCC1=O`, the “Percent Effect” value (30 µM, 30.03 µM) was 20.26%.

For `O=C1CCC(C(=O)NCCOc2cccc(Cl)c2Cl)CN1` (centres undefined), under “30.3 µM, […]”, the “Percent Effect” value worked out at 18.68%.

Turning to `CN(C)C1CCCN(C(=O)c2cccc(-c3ncc[nH]3)c2)CC1` (centres undefined), under “30.3 µM, […]”, the “Percent Effect” value is reported as 21.12%.

As for `CN(C)[C@H]1CCCCN(C(=O)c2cccc(N3CCS(=O)(=O)CC3)c2)C1`, the “Percent Effect” value (30.3 µM, […]) is given as -11.54%.

Take `CN(C)[C@H]1CCCCN(C(=O)c2cccc(-c3cccc(F)c3)c2)C1`: the “Percent Effect” value (30.3 µM, […]) is 60.02%.

As to `Cc1ncc(CNC(CCO)C2CCCCC2)s1` (centres undefined), the “Percent Effect” value (30.3 µM, […]) is -3.67%.

On to `Cc1nc(CN2C(=O)C[C@@H]3[C@@H]2CCN3S(C)(=O)=O)cs1`, for which, where the note is “30.3 µM, […]”, the “Percent Effect” value is -12.74%.

As to `Cc1nnc([C@@H]2C[C@H]3CN(C(=O)C4CC4)C[C@H]3O2)[nH]1`, the “Percent Effect” value (30.3 µM, […]) is 15.1%.

As to `Cc1cccc(C(C(=O)NC(C)(C)CN2CCCC2)N(C)C)c1` (centres undefined), the “Percent Effect” value (30.3 µM, […]) is reported as 64.22%.

With `Cc1cccc(C(C(=O)NC(C)(C)CN2CCOCC2)N(C)C)c1` (centres undefined), the “Percent Effect” value (30.3 µM, […]) was -45.9%.

As for `Cc1ccc(C(C(=O)NC(C)(C)CN2CCCC2)N(C)C)cc1` (centres undefined), the “Percent Effect” value (30.3 µM, […]) is recorded as -34.55%.

As for `CCN(Cc1ccc2c(c1)OCO2)C(=O)NC(C)Cn1cccn1` (centres undefined), where the note is “30 µM, 30.03 µM”, the “Percent Effect” value was -8.819%.

As to `O=C1CCC(c2ccc(Cl)cc2)=NN1CN1CCSCC1`, the “Percent Effect” value (30.3 µM, […]) is given as 35.07%.

As for `O=C1CCC(c2ccccc2)=NN1CN1CCCCCC1`, the “Percent Effect” value (30.3 µM, […]) is recorded as 54.14%.

For the compound `O=C1CCC(c2ccc(Cl)cc2)=NN1CN1CCCCCC1`, where the note is “30.3 µM, […]”, the “Percent Effect” value is reported as -2.466%.

As to `Cc1cc2ccccc2n1CCC(=O)NCCCc1nnc(N)s1`, the “Percent Effect” value (30.3 µM, […]) turned out to be 18.88%.

Take `Cc1cc(C(F)F)nn1C(C)C(=O)NCc1ncc[nH]1` (centres undefined): the “Percent Effect” value (30.3 µM, […]) is on record as 43.47%.

For `CCn1nc(C)c(CN2CCC(c3ccc(C(=O)O)cc3)C2)c1C` (centres undefined), the “Percent Effect” value (30.3 µM, […]) worked out at 54.96%.

For the compound `CCn1nc(C)c(CN2CCCC(c3ccc(C(=O)O)cc3)C2)c1C` (centres undefined), where the note is “30.3 µM, […]”, the “Percent Effect” value came to 17.25%.

On to `Cc1nn(C)c(C)c1CN1CCCC(c2ccc(C(=O)O)cc2)C1` (centres undefined), for which the “Percent Effect” value (30.3 µM, […]) was found to be 20.41%.

For `CCS(=O)(=O)CCN(C)Cc1cc(C)ccc1OC`, where the note is “30.3 µM, […]”, the “Percent Effect” value amounted to 6.115%.

On to `CC(=O)NCC(=O)N1CCN(CCN(C)C)c2ncccc2C1.O=C(O)C(F)(F)F.O=C(O)C(F)(F)F`, for which the “Percent Effect” value (30.3 µM, […]) was 27.08%.

In the case of `COCC(=O)NC[C@@]1(COc2cccnc2)C[C@@H](O)[C@@H](O)C1.Cl`, the “Percent Effect” value (30.3 µM, […]) is listed as -3.857%.

Turning to `COC(=O)c1cccc(S(=O)(=O)NC(=O)COC2CCCC2)c1`, for the setting “30 µM”, the “Percent Effect” value is -0.3864%.

In the case of `c1cncc(-c2ccnn2CN2CCC3(CC2)OCCO3)c1`, the “Percent Effect” value (30.3 µM, […]) is 24.88%.

Turning to `c1cnc(N2CCN(Cn3nccc3-c3cccnc3)CC2)nc1`, the “Percent Effect” value (30.3 µM, […]) is given as 61.02%.

For the compound `CC(C)(C)CCN1CCN(Cn2nccc2-c2cccnc2)CC1`, the “Percent Effect” value (30.3 µM, […]) is on record as 14.91%.

As for `Clc1ccc(CN2CCN(Cn3nccc3-c3cccnc3)CC2)s1`, the “Percent Effect” value (30.3 µM, […]) is 56.59%.

Take `c1cncc(-c2ccnn2CN2CCOCC2)c1`: the “Percent Effect” value (30.3 µM, […]) is recorded as -9.601%.

`CC(C)(C)C(=O)N1CCN(Cn2nccc2-c2cccnc2)CC1`: the “Percent Effect” value (30.3 µM, […]) is 7.096%.

`COc1ccc(CC2CN(C(=O)c3ocnc3C)CCO2)cc1` (centres undefined): the “Percent Effect” value (30.3 µM, […]) is on record as -6.657%.

`N#Cc1ccccc1C(=O)N1C[C@H](CO)C[C@H](CN2CCCC2)C1`: the “Percent Effect” value (30 µM, 30.03 µM) came to 18.98%.

Consider `Cc1nc2ccnn2c(C)c1CCC(=O)N1CCN(CCO)CC1`, for which the “Percent Effect” value (30 µM) is reported as 14.29%.

For the compound `CC(=O)N1CCCC(c2ccc(Cc3ccccc3)cn2)C1` (centres undefined), the “Percent Effect” value (30.3 µM, […]) was -26.06%.

Regarding `Cc1nc(CN2CCO[C@H]3CN(C(=O)c4cscn4)C[C@H]32)cs1`, the “Percent Effect” value (30.3 µM, […]) was 38.15%.

In the case of `Cc1ccsc1CN1CCc2nc3ccsc3c(=O)n2CC1.Cl`, where the note is “30.3 µM, […]”, the “Percent Effect” value amounted to 14.2%.

Turning to `Nc1nc(NCCO)cc(N2CCc3c([nH]c4ccccc34)C2)n1`, the “Percent Effect” value (30.3 µM, […]) worked out at 50.32%.

On to `CC(C)Cc1ncc2c(n1)CN(c1cc(NCCO)nc(N)n1)C2`, for which the “Percent Effect” value (30.3 µM, […]) stood at 22.17%.

For the compound `COc1ccc2[nH]c3c(c2c1)CN(c1cc(NCCO)nc(N)n1)CC3`, the “Percent Effect” value (30.3 µM, […]) is 13.82%.

With `CC(=O)N1CCO[C@@H]2CN(Cc3ccccc3F)C[C@@H]2C1.O=C(O)C(F)(F)F`, the “Percent Effect” value (30.3 µM, […]) is 6.292%.

Regarding `O=C(NCc1cccs1)C1CNCC12CCOCC2.O=C(O)C(F)(F)F` (centres undefined), where the note is “30.3 µM, […]”, the “Percent Effect” value is recorded as 12.59%.

For the compound `CCN1CCC(NC(=O)N(C)Cc2csc3ccccc23)CC1`, where the note is “30.3 µM, […]”, the “Percent Effect” value came to 82.94%.

For `CC(C)CN1CCC(NC(=O)N(C)Cc2csc3ccccc23)CC1`, under “30.3 µM, […]”, the “Percent Effect” value is given as 39.03%.

Take `CN(Cc1csc2ccccc12)C(=O)NC1CCS(=O)(=O)C1` (centres undefined): the “Percent Effect” value (30.3 µM, […]) was 11.38%.

For `COc1ccc(CCC(=O)Nc2cccnc2N2CCCC2)cc1Br`, where the note is “30 µM, 30.03 µM”, the “Percent Effect” value stood at 33.61%.

Consider `Cc1ccc(CNC(=O)CN2CCOC(Cn3cncn3)C2)s1` (centres undefined), for which the “Percent Effect” value (30 µM) came to 21.75%.

On to `Cc1nc(Nc2nnc(C)s2)cc(C2CCCN2c2ccncn2)n1` (centres undefined), for which the “Percent Effect” value (30.3 µM, […]) is recorded as -2.613%.

Consider `CCC(NC(=O)C(C)(C)C)c1ccccc1C` (centres undefined), for which the “Percent Effect” value (30.3 µM, […]) is on record as -8.319%.

As for `CC(=O)N1CCN(C(=O)NC(C)C)CC2(CC(=O)N(C)C2)C1` (centres undefined), the “Percent Effect” value (30.3 µM, […]) is 6.648%.

In the case of `CC(C)CC(=O)N1CCN(C(=O)NC(C)C)CC2(CC(=O)N(C)C2)C1` (centres undefined), where the note is “30.3 µM, […]”, the “Percent Effect” value was -8.176%.

As to `COCC(=O)N1CCN(C(=O)NC(C)C)CC2(CC(=O)N(C)C2)C1` (centres undefined), the “Percent Effect” value (30.3 µM, […]) is listed as 56.1%.

With `CCc1cnc(CN(C)C2CCN(CCCNS(C)(=O)=O)C2)o1` (centres undefined), for the setting “30.3 µM, […]”, the “Percent Effect” value came out at 8.531%.

On to `c1csc(CCC2CCCCN2Cc2noc(C3CC3)n2)c1` (centres undefined), for which the “Percent Effect” value (30.3 µM, […]) was -14.11%.

As for `CCC1CCCCCN1C(=O)c1ccc(N2CCC(O)CC2)cc1` (centres undefined), the “Percent Effect” value (30.3 µM, […]) is 32.16%.

Regarding `CCCOc1c(Cl)cc(C(=O)N2CCOC23CCN(C)CC3)cc1Cl`, the “Percent Effect” value (30.3 µM, […]) was found to be 88.42%.

On to `CCN1CCC2(CC1)OCCN2C(=O)c1cc(Cl)c(OC)c(Cl)c1.Cl`, for which the “Percent Effect” value (30.3 µM, […]) amounted to 18.32%.

As to `CCN1CCC2(CC1)OCCN2C(=O)c1ccc(OC)c(Cl)c1.Cl`, the “Percent Effect” value (30.3 µM, […]) amounted to 22.75%.

In the case of `CO[C@H]1[C@@H]2CC[C@H]1CN(c1nc(C)nc3ccsc13)C2`, under “30.3 µM, […]”, the “Percent Effect” value turned out to be 34.92%.

`Cc1oncc1C(=O)N1CCC2(CCN(Cc3ccccn3)C2=O)C1` (centres undefined): the “Percent Effect” value (30 µM, 30.03 µM) was -19.39%.

As to `Cc1[nH]c2ccc(Cl)cc2c1CCNc1ncnc2c1CCNC2`, the “Percent Effect” value (30.3 µM, […]) is on record as 54.3%.

With `Cc1ccc2c(n1)N(CCN(C)C)CCN(C(=O)c1ccc[nH]1)C2.O=C(O)C(F)(F)F.O=C(O)C(F)(F)F`, for the setting “30 µM, 30.03 µM”, the “Percent Effect” value is listed as 20.64%.

On to `Cl.O=C(Nc1cc(C(F)(F)F)c[nH]c1=O)C1CCCCN1` (centres undefined), for which, for the setting “30.3 µM, […]”, the “Percent Effect” value is on record as 10.48%.

In the case of `Cc1ccccc1C(CNc1ncnc2c1CCNC2)N(C)C` (centres undefined), the “Percent Effect” value (30.3 µM, […]) was determined as -14.27%.

For `C1Cc2nc(CCNc3nc(C4CC4)nc4c3CCNCC4)sc2C1`, the “Percent Effect” value (30.3 µM, […]) came out at 95.48%.
